# From PubChem BioAssay
# Experiments:
# [1] = tested on: Human papillomavirus type 1a protein E7 (residues 44-93); experiment: small molecules binding HPV E7 44-93 – biochemical, small-molecule microarray, residues 44-93, 635 nm fluorescence, primary screen (AID 1108); details: fluorescence 635 nm, higher = more signal;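 also: E7 fragment applied at 1 µg/mL in TBST for 1 h at 4 C; score combines spot fluorescence with its signal to noise ratio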
# [2] = hepatitis C replication reporter changes, two-sided – Huh7 cells, luciferase reporter, HCV replication inhibitor project, primary screen (AID 1109); details: Huh7 HCV replicon luciferase reporter, 48 h; higher = more signal;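 also: huh7 hepatoma cells harbouring a luciferase neomycin HCV replicon reporter; luciferase luminescence as measure of HCV replicon replication; test concentration not given here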
# [3] = molecular target: Left-right determination factor 2 (Homo sapiens) (UniProt O00292); experiment: small molecules binding LEFTY2 protein – biochemical, small-molecule microarray, 635 nm fluorescence scan, primary screen (AID 1110); details: higher = more signal
# [4] = molecular target: Calmodulin-1 (Homo sapiens) (UniProt P0DP23); experiment: small molecules binding calmodulin-1 with EGTA – biochemical, small-molecule microarray, Cy5-labelled CALM1, profiling panel (AID 1111); details: Cy5-CALM1 binding fluorescence, higher = more signal;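 also: labelled calmodulin applied in Tris saline Tween buffer holding calcium plus EGTA and DTT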
# [5] = molecular target: Calmodulin-1 (Homo sapiens) (UniProt P0DP23); experiment: small molecules binding Ca-loaded calmodulin-1 – biochemical, small-molecule microarray, Cy5-labelled CALM1, plus calcium, artefact control for SMM control-protein annotation, profiling panel (AID 1112); details: Cy5-CALM1 binding fluorescence, higher = more signal;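 also: score merges spot fluorescence with signal to noise from triplicate slides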
# [6] = probe aWnt5a binding to arrayed compounds – biochemical, biotinylated probe, 635/667 nm fluorescence, primary screen (AID 1113); details: small-molecule microarray, higher = more signal;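 also: score merges 667 nm fluorescence intensity with signal-to-noise per printed feature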
# [7] = probe aShh binding to arrayed compounds – biochemical, biotinylated probe, 635/667 nm fluorescence, primary screen (AID 1114); details: small-molecule microarray, higher = more signal;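 also: probe is biotin-labelled aShh protein from a stem cell growth factor screen; measures binding of labelled protein to compounds printed on the slide; score merges feature fluorescence at 667 nm with signal-to-noise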
# [8] = probe aNog binding to arrayed compounds – biochemical, biotinylated probe, 635/667 nm fluorescence, primary screen (AID 1115); details: small-molecule microarray, higher = more signal;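 also: probe is biotinylated aNog protein used at 0.15 µg/mL for 1 h at 4 C; z-score combines 667 nm fluorescence of each spot with its signal to noise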
# [9] = molecular target: Torsin-1A-interacting protein 1 (Homo sapiens) (UniProt Q5JTV8); experiment: compound microarray binding of lysate hLAP1 – cell lysate, small-molecule microarray, COS7 lysate, 635/667 nm fluorescence, primary screen (AID 1116); details: 635 nm fluorescence, higher = more signal
# [10] = molecular target: Alpha-bungarotoxin (Bungarus multicinctus) (UniProt P60615); experiment: compounds binding labelled alpha-BTX control protein – biochemical, small-molecule microarray, Alexa647 label, 635/667 nm fluorescence, artefact control for SMM control protein annotation, profiling panel (AID 1117); details: alpha-BTX-A647 binding fluorescence, higher = more signal
# Sequence of Alpha-bungarotoxin (Bungarus multicinctus) (P60615 whole entry, looked up): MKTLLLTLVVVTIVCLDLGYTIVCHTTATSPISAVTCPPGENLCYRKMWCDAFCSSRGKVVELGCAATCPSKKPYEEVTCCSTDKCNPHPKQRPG
# Sequence of Left-right determination factor 2 (Homo sapiens) (O00292 whole entry, looked up): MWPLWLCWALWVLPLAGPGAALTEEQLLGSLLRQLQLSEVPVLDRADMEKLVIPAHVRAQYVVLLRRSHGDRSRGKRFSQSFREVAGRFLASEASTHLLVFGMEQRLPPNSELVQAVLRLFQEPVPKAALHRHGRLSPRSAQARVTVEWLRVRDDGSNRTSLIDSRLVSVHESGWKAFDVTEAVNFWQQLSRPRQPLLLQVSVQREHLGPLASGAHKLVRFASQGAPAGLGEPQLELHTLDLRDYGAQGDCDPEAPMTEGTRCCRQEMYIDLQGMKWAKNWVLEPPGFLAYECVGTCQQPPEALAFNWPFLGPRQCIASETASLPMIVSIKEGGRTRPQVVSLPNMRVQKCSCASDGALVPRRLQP
# Sequence of Torsin-1A-interacting protein 1 (Homo sapiens) (Q5JTV8 whole entry, looked up): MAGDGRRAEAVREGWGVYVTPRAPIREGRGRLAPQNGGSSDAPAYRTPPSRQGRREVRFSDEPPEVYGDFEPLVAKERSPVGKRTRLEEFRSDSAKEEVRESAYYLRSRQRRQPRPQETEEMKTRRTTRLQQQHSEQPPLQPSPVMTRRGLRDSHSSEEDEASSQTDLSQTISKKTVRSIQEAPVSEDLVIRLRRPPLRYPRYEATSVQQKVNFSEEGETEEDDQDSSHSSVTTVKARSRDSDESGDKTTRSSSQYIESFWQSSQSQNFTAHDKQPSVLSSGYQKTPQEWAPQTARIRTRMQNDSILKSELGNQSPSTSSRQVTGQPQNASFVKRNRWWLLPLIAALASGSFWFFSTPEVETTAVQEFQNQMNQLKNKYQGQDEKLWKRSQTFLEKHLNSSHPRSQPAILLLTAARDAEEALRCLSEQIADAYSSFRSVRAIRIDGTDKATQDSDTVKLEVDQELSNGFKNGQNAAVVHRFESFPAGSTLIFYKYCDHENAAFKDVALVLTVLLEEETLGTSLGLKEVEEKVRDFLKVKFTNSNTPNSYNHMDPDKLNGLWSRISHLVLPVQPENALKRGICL
Structure (SMILES),composite z-score [1],z-score [2],composite z-score [3],composite z-score [4],composite z-score [5],composite z-score [6],composite z-score [7],composite z-score [8],composite z-score [9],composite z-score [10]
CCCCC=C[C@@H](NC(=O)C(C)(C)C)c1ccccc1,1.28,-3.07,0.466,0.815,0.113,0.0357,0.54,0.863,-0.334,0.82
O=C1O[C@H](c2ccccc2)[C@H](c2ccccc2)N2[C@H]1[C@@H](C(=O)O)[C@]1(C(=O)Nc3ccc(C#CC4(O)CCCCCC4)cc31)[C@H]2c1ccccc1OCCO,1.11,-2.11,0.39,1.99,1.03,0.0839,0.459,0.938,0.727,1.95
COC(=O)C[C@H]1O[C@]2(C(=O)N(C)c3ccccc32)[C@@H](C)[C@@H]1[Si](C)(C)c1ccccc1,0.623,-2.1,0.469,-0.0495,-0.401,-0.124,0.318,-0.0446,0.0282,0.586
COc1ccc(-c2cc3c(c(CCc4ccccc4)n2)[Si](C(C)C)(C(C)C)O[C@H]3c2ccccc2)cn1,-0.38,-1.8,0.0069,-0.0526,-0.517,-0.12,-0.0192,-0.158,-0.309,0.31
C=C(C(=O)CC[C@H](OC(=O)c1ccccc1-c1ccccc1C(=O)O)c1ccc(OCCO)cc1)C(C)C,1.38,-1.26,0.0164,0.275,-0.37,0.204,0.0639,1.14,0.735,0.971
C=CC[C@@]1(C(=O)NCCCOC)N=C(c2ccc(OCCCO)cc2)O[C@@H]1c1ccccc1CN=[N+]=[N-],1.42,-2.12,0.266,1.66,0.414,0.0391,-0.13,0.396,0.957,1.19
CCOC(=O)C[C@H]1[C@H](OC(=O)c2ccccc2-c2ccccc2)[C@@H](NC(=O)CC(C)C)c2cc(OCCCO)ccc2N1C(=O)c1ccccc1,0.0819,-0.783,0.466,-0.0923,-0.497,-0.124,-0.289,-0.189,0.222,0.23
COCCCNC(=O)[C@]1(Cc2ccccc2N=[N+]=[N-])N=C(c2ccc(OCCCO)cc2)O[C@@H]1c1ccccc1,0.565,-1.69,-0.263,2.24,0.908,-0.118,0.0638,-0.661,1.69,2.32
C=C(COC)C(=O)CC[C@@H](OC(=O)c1ccccc1-c1ccccc1C(=O)O)c1ccccc1OCCO,0.933,-1.91,0.585,-0.537,-1.2,-0.232,-0.17,0.153,3.7,-0.217
COc1c(C)cc(-c2cc3c(c(CCc4ccccc4)n2)[Si](C(C)C)(C(C)C)O[C@H]3c2ccccc2)cc1C,-0.52,-3.84,-0.124,0.261,0.502,0.0136,0.0008,0.0225,-0.445,-0.176
COc1ccc(CCNC(=O)[C@@H]2c3ccccc3C(=O)N(C(C)C)[C@H]2c2ccc(CO)cc2)cc1,-0.943,-1.41,-1.81,-0.446,0.465,-0.172,-0.209,-0.0621,0.434,2.66
CC(=O)NCCCC[C@@H]1NC(=O)[C@H]2C[C@@H](C(=O)O)[C@@H](c3cccc(OCCO)c3)N2C1=O,1.11,-1.14,0.978,0.0626,-0.767,0.27,0.588,1.51,1.53,1.49
CC1(C)OB(/C=C\CC(OC(=O)c2ccncc2)c2ccccc2)OC1(C)C (stereo not given),0.0565,-0.382,-1.46,-2.58,-2.34,-0.124,0.0469,-0.76,0.161,-0.778
CC[C@@H](O[Si](C#C[Si](C(C)C)(C(C)C)C(C)C)(C(C)C)C(C)C)c1cn(Cc2cccc(Cl)c2)nn1,0.906,-0.959,0.374,0.0371,-0.461,-0.0194,-0.154,-0.124,0.403,0.485
[N-]=[N+]=Nc1ccccc1C[C@]1(C(=O)N2CCCCC2)N=C(c2ccc(OCCCO)cc2)O[C@H]1c1ccccc1,-0.0987,-2.42,0.0344,1.8,0.727,0.0101,0.202,-0.544,0.824,1.93
CCCCCN1CC=CC23O[C@@H]4/C=C\CCCOC(=O)C4[C@H]2C(=O)N(CCCCCO)[C@@H]3C1=O (stereo not given in full),-0.735,-0.831,-1.08,-0.517,-0.97,-0.224,0.0121,-0.121,-1.28,-0.543
C=C(C)C1CN([C@H](CO)c2ccccc2)C(=O)/C1=C\c1ccccc1 (stereo not given in full),-0.165,-1.56,0.241,-0.565,-0.754,-0.144,-0.289,0.172,0.189,-0.173
CCCN1C(=O)[C@@]2(c3ccc([N+](=O)[O-])cc3)CC(=O)N(C3CCCCC3)[C@@H]2c2ccc(CO)cc21,0.202,-0.136,0.445,-0.0766,-0.567,-0.18,-0.225,-0.0165,-0.349,-0.171

Structure (SMILES),composite z-score [1],z-score [2],composite z-score [3],composite z-score [4],composite z-score [5],composite z-score [6],composite z-score [7],composite z-score [8],composite z-score [9],composite z-score [10]
COC(=O)[C@@]1(Cc2ccc(F)cc2)[C@H]2c3cc(C(=O)N(C)C)n(CCF)c3C[C@H]2CN1C(=O)c1ccccc1,-0.999,-1.38,-0.0571,0.838,0.55,0.0657,0.337,0.787,0.163,0.3
COc1ccc([Si](C)(C)[C@H]2[C@H](CC(=O)N(CCO)Cc3ccccc3)O[C@@]3(C(=O)N(Cc4cccc(N5CCCCC5=O)c4)c4ccccc43)[C@@H]2C)cc1,0.558,-4.06,0.384,-0.0075,0.117,-0.147,0.235,-0.0863,-0.0746,0.595
C=CCOC(=O)[C@@H]1[C@H]2C(=O)O[C@H](c3ccccc3)[C@H](c3ccccc3)N2[C@H](c2ccc(OCCOC(=O)[C@@H]3C[C@@H]4C(=O)N[C@@H](CC(C)C)C(=O)N4[C@@H]3c3ccc(O)cc3)cc2)[C@@]12C(=O)Nc1ccc(I)cc12,1.39,-0.432,1.26,0.751,0.289,-0.263,-0.0793,1.12,-0.107,1.44
Cc1ccc(S[C@]2(C(=O)NCc3ccccc3)CC(=O)N(Cc3ccccc3C(F)(F)F)[C@@H]2c2ccc(CO)cc2I)cc1,-0.565,-1.64,-0.916,-0.348,0.549,-0.124,-0.334,0.389,0.662,-0.593
CCCCN1CC=CC23O[C@@H]4C=CCCOC(=O)C4[C@H]2C(=O)N(CCO)[C@@H]3C1=O (stereo not given in full),-0.548,-0.161,-1.02,-0.555,-0.436,-0.298,0.149,-0.249,-0.997,-0.363
CN(C)CCCCCCNC(=O)[C@@H]1C[C@@H]2C(=O)N[C@@H](CCCC[N+](C)(C)C)C(=O)N2[C@@H]1c1cccc(OCCO)c1,-0.0272,3.7,-1.28,-0.207,-0.327,-0.0981,-0.295,-0.444,2.09,0.217
C=CCN1C(=O)[C@]2(O[C@H](CCO)[C@@H]([Si](C)(C)c3ccc(OC)cc3)[C@@H]2C)c2cc(N3C(=O)c4ccccc4Oc4ccccc43)ccc21,1.3,-5.05,0.28,1.2,0.323,-0.0203,-0.0709,-0.158,-0.0465,0.378
C=C(COC)C(=O)CC[C@H](OC(C)=O)c1ccc(CO)o1,-1.05,0.272,0.451,0.44,-1.07,-0.152,-0.0709,-0.273,-0.534,0.706
CCCCN1CC=CC23O[C@@H]4/C=C\CCC(C)OC(=O)C4[C@H]2C(=O)N(CCO)[C@@H]3C1=O (stereo not given in full),-0.391,-0.58,-0.99,-0.896,-0.272,-0.171,-0.2,0.171,3.55,-0.238
COC(=O)[C@@]1(Cc2ccccc2)[C@H]2c3cc(C(=O)N(C)C)n(CCF)c3C[C@H]2CN1C(=O)c1ccccc1,0.233,-1.66,-0.555,2.8,1.31,-0.0118,-0.305,-0.52,3.08,1.43
CC(C)[Si](C#Cc1ccccc1)(O[C@H](c1ccccc1)c1cn(Cc2ccccc2)nn1)C(C)C,0.657,0.167,0.0441,-0.49,-1.67,-0.169,-0.138,-0.138,0.567,0.579
CC(C)C[C@@H]1NC(=O)[C@@H]2C[C@H](C(=O)NCCCCCNC(=O)CS)[C@H](c3ccc(O)cc3)N2C1=O,1.37,2.04,0.104,1.18,0.194,-0.12,0.0637,-0.12,0.097,0.136
O=C(CS)NCCCCCCNC(=O)[C@H]1C[C@H]2C(=O)NCC(=O)N2[C@H]1c1cccc(OCCO)c1,0.864,0.36,0.281,0.214,0.214,0.0079,0.123,0.113,0.469,1.36
CCOC(=O)C[C@H]1[C@H](OC(=O)Cc2ccc3c(c2)OCO3)[C@@H](NC(=O)CC(C)C)c2cc(OCCCO)ccc2N1C(=O)c1ccc2ccccc2n1,1,-0.699,0.305,0.42,-0.717,-0.0405,-0.221,-0.0208,0.633,0.185
CCOC(=O)C1=CCC(c2ccncc2)N(S(=O)(=O)c2ccc(C)cc2)C1 (stereo not given),1.47,-2.8,0.502,1.61,0.276,-0.0125,-0.154,-0.389,2.15,0.842
CO[C@H]1O[C@H](CO)[C@@H](OC(=O)CCc2ccccc2)[C@@H]2OC(=O)[C@@H](Cc3ccc4ccccc4c3)C/C=C/C[C@H](Cc3ccc4ccccc4c3)C(=O)O[C@@H]12,0.349,0.228,-0.817,-0.452,-0.119,-0.202,-0.0709,-0.266,-0.0222,1.33
[N-]=[N+]=NCc1ccccc1[C@H]1OC(c2ccc(OCCCO)cc2)=N[C@@]1(Cc1ccccc1N=[N+]=[N-])C(N)=O,1.44,-1,0.373,1.1,0.613,0.117,-0.111,0.924,0.154,1.03
